Activation (reported as inhibition), inhibition and activation data for 32 compounds are collected here from PubChem BioAssay.

In assay [1] the target is Photoreceptor-specific nuclear receptor (Homo sapiens) (UniProt Q9Y5X4). The assay is described as follows: corepressor-releasing ligands of human NR2E3 – biochemical, TR-FRET, confirmation (AID 2379; in the data active = activation above about 20%). The conditions noted are these: cell-free NR2E3 corepressor release, 5 h, at 3.98 µM, stronger effect = higher value. (In TR-FRET formats the signal depends on donor and acceptor labels being close together.)
Chain of Photoreceptor-specific nuclear receptor (Homo sapiens) (Q9Y5X4 whole entry, looked up): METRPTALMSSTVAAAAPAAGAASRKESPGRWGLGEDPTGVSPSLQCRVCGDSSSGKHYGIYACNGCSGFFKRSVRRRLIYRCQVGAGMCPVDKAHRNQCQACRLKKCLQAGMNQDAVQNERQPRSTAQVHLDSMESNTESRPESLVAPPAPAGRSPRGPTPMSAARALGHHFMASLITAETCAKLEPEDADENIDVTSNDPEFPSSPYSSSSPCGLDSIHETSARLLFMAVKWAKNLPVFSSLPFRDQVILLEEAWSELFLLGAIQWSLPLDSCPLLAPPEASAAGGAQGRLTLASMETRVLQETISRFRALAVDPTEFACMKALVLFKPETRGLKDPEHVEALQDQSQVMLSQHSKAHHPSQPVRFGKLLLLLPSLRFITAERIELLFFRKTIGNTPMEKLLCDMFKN

Assay [2] has as its target Peroxisome proliferator-activated receptor gamma (Homo sapiens) + Nuclear receptor corepressor 2 (Homo sapiens) (UniProt P37231+Q9Y618). In words: agonists of PPARg-NCOR2 corepressor interaction, counter-screen for NR2E3 agonist project, biochemical, TR-FRET (AID 504787; in the data active = inhibition above about 20%;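 note: 0% = DMSO vehicle and 100% = wells without protein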). Conditions: TR-FRET PPARg-NCOR2 coregulator interaction, at 3.98 µM, stronger effect = higher value. (A counterscreen serves to expose hits that act by an unwanted route or on another target.)

Assay [3] has as its target Oxytocin receptor (Homo sapiens) (UniProt P30559). In words: oxytocin receptor activation, retest of hits – fluorescence, CHO-OTR cells, triplicate, confirmation (AID 434963).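 Note: peak over minimum fluorescence ratio per well during a 100 second FLIPR read; 0% = DMSO alone and 100% = oxytocin high control.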 The conditions noted are these: Fluo-8 calcium fluorescence, agonist, at 3 µM, stronger effect = higher value.
Assay [4] has as its target Vasopressin V1a receptor (Homo sapiens) (UniProt P37288). The assay is described as follows: activators of vasopressin V1R in CHO cells – cell-based, triplicate, fluorescence, counter-screen for OXTR agonist project (AID 434991;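 active = mean activation over triplicate exceeds the hit threshold set in the earlier primary screen, cut at about 20% in these data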;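 note: peak over basal fluorescence ratio within a 100 second read; 0% = DMSO alone and 100% = 3 nM vasopressin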). Conditions: Fluo-8 calcium fluorescence, at 3 µM, stronger effect = higher value.
Assay [5] concerns the target Lytic switch protein BZLF1 (Epstein-Barr virus (strain B95-8)) (UniProt P03206). The assay is described as follows: blockers of Zta-ZRE DNA complex – biochemical, fluorescence polarization, triplicate, confirmation (AID 2361;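 active = mean inhibition across triplicate runs above the hit threshold derived for the original primary screen, cut at about 33% in these data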;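 note: 0% = Zta with DMSO and 100% = wells lacking Zta protein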). The conditions noted are these: Zta-ZRE DNA binding, at 11.1 µM, stronger effect = higher value. A general note: In fluorescence polarisation assays a small probe gives low polarisation when free and higher when bound to something large.

The test system of assay [6] is Epstein-Barr virus nuclear antigen 1 (EBNA-1), Human herpesvirus 4. The assay is described as follows: blockers of EBV EBNA-1 binding to DNA – biochemical, fluorescence polarization, counter-screen for ZTA inhibitor project (AID 2362; call rule not given here). The conditions noted are these: EBNA-1 DNA binding, at 14.8 µM, stronger effect = higher value.
Assay [7] concerns the target Galanin receptor type 2 (Homo sapiens) (UniProt O43603). The assay is described as follows: blockers of human galanin receptor 2 – cell-based, confirmation (AID 866; in the data active = inhibition above about 27%;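 note: cells stimulated with galanin at about its EC80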). The conditions noted are these: GALR2-expressing cells, antagonist mode, at 4 µM, stronger effect = higher value.
The nature of assay [8]: nonspecific BLA reporter inhibition – CHO NFAT-bla cells, FRET readout, counter-screen for GALR2 antagonist project, confirmation (AID 867;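 active = inhibition above the mean inhibition across tested compounds plus 3 SD, cut at about 27% in these data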;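 note: 0% = 500 nM thapsigargin stimulated wells and 100% = unstimulated BSA only wells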). The conditions noted are these: beta-lactamase FRET, thapsigargin-stimulated, at 4.2 µM, stronger effect = higher value.
Assay [9] concerns the target Glutathione S-transferase omega-1 (Homo sapiens) (UniProt P78417). The assay is described as follows: recombinant GSTO1 blockers, retest – biochemical, fluorescence polarization, triplicate, counter-screen for RBBP9 inhibitor project, confirmation (AID 2176;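 active = inhibition above the primary screen's cutoff, its mean inhibition plus 3 SD, cut at about 35% in these data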;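 note: loss of polarization as inhibitors block binding of rhodamine sulfonate ester activity probe; 0% = GSTO1 with DMSO and 100% = wells lacking GSTO1 enzyme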). Conditions: recombinant GSTO1, probe fluorescence polarization; at 5.96 µM; stronger effect = higher value.
The target of assay [10] is Serine protease HTRA1 (Homo sapiens) (UniProt Q92743). The assay is described as follows: confirming inhibition of human HTRA1 – biochemical, fluorescence polarization, confirmation (AID 540248;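 active = mean inhibition over three repeats above a set limit taken from the earlier primary screen, cut at about 37% in these data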;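 note: 0% = HTRA1 with DMSO and 100% = wells lacking HTRA1; inhibitors block probe binding so polarization drops and inhibition rises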). Conditions: recombinant HTRA1, FP-rhodamine activity-based probe, at 5.96 µM, stronger effect = higher value.
For assay [11], the target named is (Lyso)-N-acylphosphatidylethanolamine lipase (Mus musculus) (UniProt Q8VD66). The assay is described as follows: mouse ABHD4 hydrolase blockers, triplicate – biochemical, fluorescence polarization, confirmation (AID 720658;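 active = mean inhibition across replicates above the hit cutoff set in the primary screen, cut at about 30% in these data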;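 note: 0% = wild-type ABHD4 with DMSO and 100% = catalytically dead S159A mutant with DMSO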). Conditions: purified mABHD4, FP-Rh probe fluorescence polarization; at 8.92 µM; stronger effect = higher value.
Assay [12] concerns transactivating tegument protein VP16 (Human herpesvirus 1). In words: compounds suppressing VP16-driven luciferase signal – cell-based, luminescence, single concentration, counter-screen for SRC2 inhibitor project (AID 652007; in the data active = inhibition above about 36%). Conditions: cell-based VP16 transactivation luciferase reporter, at 8.9 µM, stronger effect = higher value.
The target of assay [13] is Nuclear receptor coactivator 2 (Homo sapiens) (UniProt Q15596). In words: inhibition of GAL4-SRC2 driven luciferase expression – cell-based, luminescence, HEK293, triplicate, confirmation (AID 652008;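 active = mean inhibition above 46.5%, the solvent-only control mean plus 3 SD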;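 note: 0% = DMSO-treated cells and 100% = Gossypol at 36 µM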). The conditions noted are these: HEK293 GAL4-SRC2 luciferase reporter, at 8.9 µM, stronger effect = higher value.
Assay [14] can be described thus: StAR promoter reporter inhibitors, counter-screen for LRH-1 inverse agonist project, cell-based, luminescence, high throughput (AID 651611; in the data active = inhibition above about 28%). Conditions: StAR promoter luciferase reporter counterscreen, at 3.6 µM, stronger effect = higher value.
Assay [15] addresses Nuclear receptor subfamily 5 group A member 2 (Homo sapiens) (UniProt O00482). In words: NR5A2 activity suppression in reporter cells – cell-based, luminescence, confirmation (AID 651613; in the data active = inhibition above about 42%;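 note: HEK293T cells co-transfected with LRH-1 and StAR promoter luciferase reporter; 0% = vehicle wells and 100% = parental cells lacking receptor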). The conditions noted are these: cell-based LRH-1 luciferase reporter, inverse agonism; at 3.6 µM; stronger effect = higher value.
The target in assay [16] is Steroidogenic factor 1 (Homo sapiens) (UniProt Q13285). The assay is described as follows: inverse agonism at SF1 nuclear receptor – cell-based, luminescence, high throughput, counter-screen for LRH-1 inverse agonist project (AID 651614; in the data active = inhibition above about 44%;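 note: cells cotransfected with StAR promoter reporter and SF1 expression vector; 0% = vehicle on cells with receptor and 100% = vehicle on cells lacking receptor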). Conditions: cell-based SF1 luciferase reporter, at 3.6 µM, stronger effect = higher value.
Assay [17] is described as follows: compounds suppressing VP16-driven luciferase signal – cell-based, luminescence, high throughput, counter-screen for LRH-1 inverse agonist project (AID 651615; in the data active = inhibition above about 33%). The conditions noted are these: Gal4-VP16 luciferase reporter cells, at 3.6 µM, stronger effect = higher value.
Assay [18] addresses Nuclear receptor coactivator 3 (Homo sapiens) (UniProt Q9Y6Q9). The assay is described as follows: NCOA3 GAL4-fusion reporter inhibition – cell-based, luminescence, quadruplicate, confirmation (AID 588792;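 active = mean inhibition over 43.08%, the solvent-only control mean plus 3 SD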;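 note: 0% = DMSO treated cells and 100% = gossypol at 36 µM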). The conditions noted are these: HEK293 GAL4-SRC3 luciferase reporter, at 3.6 µM, stronger effect = higher value.
Assay [19] deals with transactivating tegument protein VP16 (Human herpesvirus 1), Gal4-VP16 luciferase reporter. The assay is described as follows: repression of VP16-driven luciferase reporter – cell-based, luminescence, high throughput, counter-screen for SRC3 inhibitor project (AID 588794; in the data active = inhibition above about 30%). The conditions noted are these: mammalian cells, at 3.6 µM, stronger effect = higher value.
Assay [20] addresses Platelet-activating factor acetylhydrolase (Homo sapiens) (UniProt Q13093). In words: inhibition of plasma PAF acetylhydrolase – biochemical, fluorescence polarization, human, confirmation (AID 463230;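 active = mean inhibition of the triplicate above the hit cutoff set for the earlier primary screen, cut at about 25% in these data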;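 note: 0% = enzyme with DMSO and 100% = wells lacking pPAFAH enzyme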). The conditions noted are these: recombinant pPAFAH, FP-Rh probe fluorescence polarization; at 3.39 µM; stronger effect = higher value.
The nature of assay [21]: VP16-driven transactivation reporter suppression – cell-based, luminescence, HEK293, counter-screen for COUP-TFII antagonist project (AID 687007; in the data active = inhibition above about 13%). Conditions: HEK293 Gal4-VP16 luciferase reporter, at 8.5 µM, stronger effect = higher value.
For assay [22], the target named is COUP transcription factor 2 (Homo sapiens) (UniProt P24468). In words: retest of COUP-TFII reporter suppressors – cell-based, luciferase reporter, HEK293, triplicate, confirmation (AID 687008;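 active = mean inhibition over three repeats above a set limit taken from the earlier primary screen, cut at about 38% in these data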;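 note: 100% = cells given the luciferase reporter alone without the COUP-TF2 vector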). Conditions: HEK293 NGFI-A luciferase reporter, luminescence; at 8.5 µM; stronger effect = higher value.

Each structure is given as a SMILES string. Values without a mark were called inactive. Some of the results follow. Active and inactive are the calls of the source.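 Rule for the calls, unless noted: active = mean activation above about 20% derived from the earlier single-dose screen (limit read from the data); inactive = the rest.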

What is called inhibition is the relative decrease from the control value, in per cent.

Chain of Vasopressin V1a receptor (Homo sapiens) (P37288 whole entry, looked up): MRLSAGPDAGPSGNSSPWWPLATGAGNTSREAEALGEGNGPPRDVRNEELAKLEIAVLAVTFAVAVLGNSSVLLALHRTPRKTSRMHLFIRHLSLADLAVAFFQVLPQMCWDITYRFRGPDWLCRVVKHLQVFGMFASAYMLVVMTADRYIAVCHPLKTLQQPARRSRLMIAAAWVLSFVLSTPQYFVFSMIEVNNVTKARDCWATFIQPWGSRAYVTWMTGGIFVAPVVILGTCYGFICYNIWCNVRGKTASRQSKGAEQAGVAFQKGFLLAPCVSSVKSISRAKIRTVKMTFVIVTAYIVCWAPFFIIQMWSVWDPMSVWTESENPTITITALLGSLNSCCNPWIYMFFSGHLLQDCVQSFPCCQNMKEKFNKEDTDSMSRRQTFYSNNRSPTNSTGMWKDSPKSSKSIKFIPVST
Chain of Oxytocin receptor (Homo sapiens) (P30559 whole entry, looked up): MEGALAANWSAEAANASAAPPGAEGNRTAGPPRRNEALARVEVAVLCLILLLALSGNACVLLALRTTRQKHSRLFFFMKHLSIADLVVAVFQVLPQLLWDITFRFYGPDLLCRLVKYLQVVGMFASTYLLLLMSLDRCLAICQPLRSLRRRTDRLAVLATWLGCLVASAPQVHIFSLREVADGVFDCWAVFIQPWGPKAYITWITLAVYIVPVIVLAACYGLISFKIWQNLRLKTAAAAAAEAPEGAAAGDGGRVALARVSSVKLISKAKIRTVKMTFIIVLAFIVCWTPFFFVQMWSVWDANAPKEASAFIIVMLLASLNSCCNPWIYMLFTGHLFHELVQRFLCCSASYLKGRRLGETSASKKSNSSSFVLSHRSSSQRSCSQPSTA
Chain of Glutathione S-transferase omega-1 (Homo sapiens) (P78417 whole entry, looked up): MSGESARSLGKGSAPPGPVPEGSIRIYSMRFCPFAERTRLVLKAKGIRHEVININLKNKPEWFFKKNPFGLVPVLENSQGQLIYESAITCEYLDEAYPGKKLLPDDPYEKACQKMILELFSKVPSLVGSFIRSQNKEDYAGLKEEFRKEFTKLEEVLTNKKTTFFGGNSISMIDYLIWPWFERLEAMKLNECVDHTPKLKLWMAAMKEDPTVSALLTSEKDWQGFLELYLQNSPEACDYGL
Chain of Peroxisome proliferator-activated receptor gamma (Homo sapiens) + Nuclear receptor corepressor 2 (Homo sapiens) (P37231 whole entry, looked up): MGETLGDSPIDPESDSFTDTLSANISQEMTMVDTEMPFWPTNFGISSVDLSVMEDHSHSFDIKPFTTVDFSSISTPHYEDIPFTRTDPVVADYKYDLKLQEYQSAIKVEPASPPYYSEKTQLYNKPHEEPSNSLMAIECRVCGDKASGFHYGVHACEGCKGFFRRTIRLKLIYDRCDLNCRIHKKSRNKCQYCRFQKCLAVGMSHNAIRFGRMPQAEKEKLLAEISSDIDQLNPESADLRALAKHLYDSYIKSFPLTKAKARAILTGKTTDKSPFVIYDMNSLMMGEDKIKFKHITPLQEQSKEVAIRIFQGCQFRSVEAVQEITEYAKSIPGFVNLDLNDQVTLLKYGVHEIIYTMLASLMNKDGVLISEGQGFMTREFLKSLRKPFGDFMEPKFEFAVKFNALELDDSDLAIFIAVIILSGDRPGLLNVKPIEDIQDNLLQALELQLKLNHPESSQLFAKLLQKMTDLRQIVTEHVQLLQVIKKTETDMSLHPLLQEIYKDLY
Chain of Peroxisome proliferator-activated receptor gamma (Homo sapiens) + Nuclear receptor corepressor 2 (Homo sapiens) (Q9Y618 whole entry, looked up): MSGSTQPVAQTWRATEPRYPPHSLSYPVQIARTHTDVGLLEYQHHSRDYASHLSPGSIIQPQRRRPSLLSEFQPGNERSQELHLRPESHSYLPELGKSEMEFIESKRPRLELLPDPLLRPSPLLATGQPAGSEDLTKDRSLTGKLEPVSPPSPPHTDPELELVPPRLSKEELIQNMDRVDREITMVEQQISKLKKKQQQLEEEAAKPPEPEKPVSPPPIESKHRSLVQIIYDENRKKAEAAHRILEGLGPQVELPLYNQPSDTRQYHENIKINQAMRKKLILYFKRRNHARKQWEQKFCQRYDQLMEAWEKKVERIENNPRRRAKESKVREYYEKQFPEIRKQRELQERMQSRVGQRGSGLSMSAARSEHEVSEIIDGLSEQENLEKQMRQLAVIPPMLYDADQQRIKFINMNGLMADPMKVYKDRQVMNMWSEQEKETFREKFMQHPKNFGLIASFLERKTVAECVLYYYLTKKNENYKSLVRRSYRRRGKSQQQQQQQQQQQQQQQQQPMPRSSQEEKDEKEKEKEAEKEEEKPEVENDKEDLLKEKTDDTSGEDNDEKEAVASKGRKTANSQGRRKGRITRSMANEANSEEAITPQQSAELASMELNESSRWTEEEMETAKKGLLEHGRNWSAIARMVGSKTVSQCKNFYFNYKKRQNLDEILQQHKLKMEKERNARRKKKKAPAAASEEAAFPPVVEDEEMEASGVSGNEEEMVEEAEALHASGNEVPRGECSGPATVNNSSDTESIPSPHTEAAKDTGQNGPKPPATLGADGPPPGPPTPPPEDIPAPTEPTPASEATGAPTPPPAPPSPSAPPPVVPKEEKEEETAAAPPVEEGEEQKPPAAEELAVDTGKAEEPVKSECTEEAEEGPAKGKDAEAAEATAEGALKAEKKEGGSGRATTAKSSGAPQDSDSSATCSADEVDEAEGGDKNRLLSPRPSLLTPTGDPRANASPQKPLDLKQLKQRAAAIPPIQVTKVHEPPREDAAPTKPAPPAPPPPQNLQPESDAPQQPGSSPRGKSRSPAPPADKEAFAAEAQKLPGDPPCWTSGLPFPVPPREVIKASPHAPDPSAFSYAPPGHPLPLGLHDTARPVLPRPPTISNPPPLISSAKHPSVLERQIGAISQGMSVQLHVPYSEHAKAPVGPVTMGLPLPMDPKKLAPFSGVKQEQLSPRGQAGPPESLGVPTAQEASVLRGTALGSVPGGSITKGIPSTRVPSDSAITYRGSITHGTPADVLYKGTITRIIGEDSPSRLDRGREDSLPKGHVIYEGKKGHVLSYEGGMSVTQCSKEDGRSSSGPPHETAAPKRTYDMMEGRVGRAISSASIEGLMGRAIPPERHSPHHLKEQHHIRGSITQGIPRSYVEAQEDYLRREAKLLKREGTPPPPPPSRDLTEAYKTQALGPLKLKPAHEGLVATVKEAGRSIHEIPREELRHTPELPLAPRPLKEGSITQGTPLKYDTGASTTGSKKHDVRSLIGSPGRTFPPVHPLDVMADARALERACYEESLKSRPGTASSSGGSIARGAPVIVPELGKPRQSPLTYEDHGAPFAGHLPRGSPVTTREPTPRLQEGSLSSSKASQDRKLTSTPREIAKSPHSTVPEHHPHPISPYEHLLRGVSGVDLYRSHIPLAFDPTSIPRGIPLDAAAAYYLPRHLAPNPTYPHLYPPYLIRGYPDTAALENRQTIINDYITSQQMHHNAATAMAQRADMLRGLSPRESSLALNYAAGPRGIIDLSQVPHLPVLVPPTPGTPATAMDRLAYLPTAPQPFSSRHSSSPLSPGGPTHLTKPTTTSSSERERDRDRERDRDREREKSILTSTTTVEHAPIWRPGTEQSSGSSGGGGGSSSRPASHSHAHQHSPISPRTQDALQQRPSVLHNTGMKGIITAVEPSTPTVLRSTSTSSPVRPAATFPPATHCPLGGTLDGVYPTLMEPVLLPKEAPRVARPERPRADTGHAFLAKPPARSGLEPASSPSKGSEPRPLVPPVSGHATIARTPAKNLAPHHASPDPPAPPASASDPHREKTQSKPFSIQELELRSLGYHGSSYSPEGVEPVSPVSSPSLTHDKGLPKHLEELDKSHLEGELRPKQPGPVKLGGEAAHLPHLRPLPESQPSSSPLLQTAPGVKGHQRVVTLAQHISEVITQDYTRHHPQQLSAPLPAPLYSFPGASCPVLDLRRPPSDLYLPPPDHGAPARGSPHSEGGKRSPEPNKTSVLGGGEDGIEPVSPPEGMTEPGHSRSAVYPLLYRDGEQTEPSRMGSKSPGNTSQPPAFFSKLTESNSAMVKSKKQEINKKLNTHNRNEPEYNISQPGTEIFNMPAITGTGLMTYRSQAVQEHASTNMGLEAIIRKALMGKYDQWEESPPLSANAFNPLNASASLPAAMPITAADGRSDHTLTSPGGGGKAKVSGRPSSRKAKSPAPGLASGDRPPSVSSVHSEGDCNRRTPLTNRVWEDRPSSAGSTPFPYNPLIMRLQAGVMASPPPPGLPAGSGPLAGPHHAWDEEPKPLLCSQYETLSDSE
Chain of Lytic switch protein BZLF1 (Epstein-Barr virus (strain B95-8)) (P03206 whole entry, looked up): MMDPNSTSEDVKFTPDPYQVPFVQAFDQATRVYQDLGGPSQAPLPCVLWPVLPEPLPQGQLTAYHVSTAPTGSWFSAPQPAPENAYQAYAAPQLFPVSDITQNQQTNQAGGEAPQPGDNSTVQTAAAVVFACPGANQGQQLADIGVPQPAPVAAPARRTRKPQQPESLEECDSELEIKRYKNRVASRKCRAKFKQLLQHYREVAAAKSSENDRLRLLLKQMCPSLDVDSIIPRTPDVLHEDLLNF

In the case of `N#Cc1c(N)nc2c3c(sc(=N)c2c1N)NC(=O)CC3c1ccccc1Cl` (stereo not drawn), in assay [1], the activation (reported as inhibition) was -9.26%. Further, the inhibition in assay [2] was -7.41%.

`COc1cccc(CNCCc2c[nH]c3ccccc23)c1OCc1ccccc1F`: the values for the activation in assay [3] and in assay [4] were 14.2% and 12.1%, respectively.

As to `COc1ccc(N2CCN(C(=O)CN3C(=O)COc4ccccc43)CC2)cc1`, the inhibition in assay [5] was -8.37%; in assay [6], -9.94%.

Take `CC1=C/C(=N\OS(=O)(=O)c2ccccc2)C=CC1=O`: the inhibition was 90% (active) in [7], 83.7% (active) in assay [8] and 7.61% in assay [9].

Regarding `Cn1cnc2c1c(=O)n(Cc1ccccc1C#N)c(=O)n2C`, the inhibition in assay [5] is -1.92%; in assay [6] it was -2.72%.

In the case of `C#CCOCCOCCOCCNc1nc(N2CCN(C(=O)CCCCCCCCCCNC(=O)[C@H]([C@@H](C)CC)n3cc(CCCCN=C(N)N)nn3)CC2)nc(N2CCN(C(=O)CCCCCCCCCCNC(=O)[C@H](CO)n3cc(CCCSC)nn3)CC2)n1`, the inhibition was 57.5% (active) in [5] and 1.4% in [6].

With `c1ccc(C2CNCc3c2ccc2ccccc32)cc1` (stereo not drawn), the activation is 15.8% in assay [3] and 6.47% in assay [4].

For `Cn1c(SCC(=O)N/N=C/c2ccc(O)c(O)c2)nc2ccccc21`, the inhibition is 3.76% in assay [9], 72.4% (active) in assay [10] and 14.6% in assay [11].

As for `CN(Cc1ccccc1)Cc1ccccc1F`, the activation (reported as inhibition) in assay [1] is -2.78%. Also, in assay [2], the inhibition was -3.03%.

In the case of `CCC(=O)Nc1ccc(Nc2nc(Cl)nc(Nc3ccc(NC(=O)CC)cc3)n2)cc1`, the inhibition in assay [5] was -2.63%; in assay [6], 5.66%.

As to `Cc1cccc(NC(=O)c2sc3nc(N4CCOCC4)c4c(c3c2N)CCCC4)c1`, the activation (reported as inhibition) in assay [1] is -1.32%. For the same compound, the inhibition in assay [2] is -0.47%.

Regarding `Cc1ccc(N(Cc2cc(=O)[nH]c3ccccc23)C(=O)CCl)cc1`, the inhibition is 90% (active) in [9], 33.7% in [12] and 51.6% (active) in [13].

As for `N#Cc1ccccc1Sc1ccccc1C(=O)OCC(=O)NC1CCCCC1`, in [1], the activation (reported as inhibition) was 10.1%. Also, in assay [2], the inhibition was 21.8% (active).

Consider `O=C1C(=O)N(CCN2CCOCC2)C(c2cccc(Cl)c2)/C1=C(/O)c1ccc2c(c1)OCO2` (stereo not drawn), for which, in assay [1], the activation (reported as inhibition) is 32.8% (active). The inhibition in assay [2] was 31.2% (active).

On to `COc1ccc(NS(=O)(=O)c2ccc(NC(=S)NC(=O)CC(C)C)cc2)cc1`, for which the activation in assay [3] was 12.6%; in [4] it was 12.8%.

For the compound `CCCc1ccc(OCC(=O)NNC(=S)NC(=O)c2ccco2)cc1`, the activation was 13.2% in assay [3] and 20.2% in [4].

`CCOc1cc(/C=C(\C#N)c2nc(-c3cccs3)c(NC(C)=O)s2)ccc1O`: the activation in assay [3] is 31.9% (active); in assay [4] it was 25.4% (active).

On to `Cc1nn(-c2ccccc2)c(C)c1NC(=O)CCl`, for which the inhibition in assay [9] was 83.7% (active); in assay [14] it was 28.1% (active); in assay [15], 35.5%; in [16], 61.1% (active); in [17] it was -83.9%.

For `CCN(CCCNC(=O)c1ccc2c(c1)NC(=O)CN2C)c1cccc(C)c1`, the inhibition is 36.3% (active) in assay [9], 10.3% in assay [18] and 1.36% in [19].

For the compound `CN(C)CCCN(C(=O)c1ccc(S(=O)(=O)N2CCCCCC2)cc1)c1nc2ccc(Br)cc2s1`, the activation in assay [3] was 6.69%; in [4], 11.3%.

On to `C/C(=N\NS(=O)(=O)c1ccc(Cl)cc1)c1ccc(NC(=O)c2ccco2)cc1`, for which the activation was 17.6% in assay [3] and 11.1% in [4].

Consider `CC(C)c1ccc(C2C(C(=O)c3ccco3)=C(O)C(=O)N2CC2CCCO2)cc1` (stereo not drawn), for which the activation (reported as inhibition) in [1] is -0.08%. The inhibition in assay [2] was 1.84%.

In the case of `CSc1nnc(SCc2nc3sc(C(=O)O)c(C)c3c(=O)[nH]2)s1`, the inhibition in assay [5] was 55.8% (active); in assay [6], 5.58%; in [20], 43.4% (active).

In the case of `COc1cccc(-n2c(=S)[nH]c3c(oc4ccccc43)c2=O)c1`, in assay [1], the activation (reported as inhibition) is 14.3%. Also, the inhibition in assay [2] was 8.55%.

For the compound `CC1=CC2=NC(=O)/C(=C/c3coc4ccccc4c3=O)C(=N)N2O1`, the activation in [3] is 40% (active); in assay [4], 36.5% (active).

As for `O=C(c1ccco1)N1CCN(C(=O)C2CC(c3ccc(F)cc3)=NO2)CC1` (stereo not drawn), the activation in assay [3] is -0.63%; in [4] it was 0.05%.

Turning to `COc1ccc(Cl)cc1NC(=O)NCC1CCN(Cc2ccccc2F)CC1`, the activation in [3] was 7.35%; in assay [4], 6.95%.

As for `COc1cc2[nH]c(=S)n(Cc3ccc(C)o3)c(=O)c2cc1OC`, the activation (reported as inhibition) in assay [1] was -5.72%. In assay [2], the inhibition is -2.05%.

In the case of `O=C(NNC(=S)NC(=O)c1cn(-c2ccccc2)nc1-c1ccccc1)c1ccncc1`, the activation in assay [3] is 4.81%; in assay [4] it was 9.53%.

`CC(CO)(CO)NC(=O)c1ccc(=O)[nH]n1`: the activation in [3] was -0.33%; in assay [4], 0.63%.

For `C=CCOc1cccc(C2C(C(=O)c3ccc(C)o3)=C(O)C(=O)N2CCCn2ccnc2)c1` (stereo not drawn), the activation (reported as inhibition) in [1] was 9.01%. In addition, in [2], the inhibition was 7.51%.

With `CCOC(=O)C1=C(c2ccc(OC)cc2)C(=O)c2ccccc2C1=O`, the inhibition was 8.3% in assay [9], 80.8% (active) in [21] and 93.5% (active) in [22].
